# MCL1 BIM primary: inhibitors of human MCL1 binding to BIM-BH3 peptide; GST-MCL1 / FITC-Bim-BH3 fluorescence polarization; inhibition, % at 10.9 µM; 320,000 compounds, 0.68% hits; AID 2057;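 active means inhibition above the mean inhibition of all tested compounds plus 3 SD, set per campaign, cut at about 40% in these data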;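 further: 0% = DMSO wells and 100% = unlabeled Bim-BH3 peptide control; higher means more loss of mP so more displacement of Bim peptide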
# E coli Lon inh: inhibitors of E. coli Lon protease; P0A9M0; AID 602123; purified E. coli Lon protease, fluorescence polarization; inhibition, % at 7.94 µM; 360,000 compounds, 0.42% hits; in the data active means inhibition above about 13%, passing the limit was not always enough;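 further: 0% = enzyme with probe and DMSO and 100% = no enzyme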
# BCLXL inh: blocks human Bcl-xL binding to Bim BH3 peptide; 320,000 compounds, 0.7% hits; GST-Bcl-xL / FITC-Bim BH3 peptide fluorescence polarization; AID 2129; Q07817; inhibition, % at 10.9 µM;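 active means inhibition above the mean of all tested compounds plus 3 SD, cutoff set per campaign, cut at about 30% in these data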;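 further: 0% = DMSO wells and 100% = unlabeled Bim-BH3 peptide competitor; inhibitors lower millipolarization by displacing the labeled peptide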
# MEX-5 binding: C. elegans MEX-5 TCR-2 RNA binding activity; Q9XUB2; MEX-5/FITC-TCR2 RNA binding, fluorescence polarization; hits give low values; activity score (negative = inhibition of binding), % at 10 µM; 300,000 compounds, 0.38% hits; AID 1832;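 active means inhibition past about -25% in most replicates, and total fluorescence under double the plate's negative control median, limit read from the data; inconclusive means replicates evenly split on the limit, or fluorescence at least double controls; inactive means too little inhibition in most replicates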;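 further: 0% = DMSO and -100% = 5 µM competing unlabeled TCR2 RNA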
# Target sequence (Q9XUB2 whole entry, looked up): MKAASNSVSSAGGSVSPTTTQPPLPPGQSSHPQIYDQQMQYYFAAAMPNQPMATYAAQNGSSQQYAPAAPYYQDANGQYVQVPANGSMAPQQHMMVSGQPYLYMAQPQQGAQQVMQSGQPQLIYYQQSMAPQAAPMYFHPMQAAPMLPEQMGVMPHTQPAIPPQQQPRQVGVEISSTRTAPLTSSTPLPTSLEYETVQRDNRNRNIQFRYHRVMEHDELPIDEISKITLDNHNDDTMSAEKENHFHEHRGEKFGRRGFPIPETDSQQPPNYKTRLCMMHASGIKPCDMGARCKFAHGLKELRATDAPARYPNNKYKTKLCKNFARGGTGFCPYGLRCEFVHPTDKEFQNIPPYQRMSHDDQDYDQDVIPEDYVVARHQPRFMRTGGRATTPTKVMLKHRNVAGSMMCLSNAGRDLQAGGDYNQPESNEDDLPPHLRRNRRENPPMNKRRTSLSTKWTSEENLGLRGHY
# GLD-1 RNA inh: GLD-1-TGE RNA interaction inhibition (C. elegans); Q17339; purified GLD-1 + fluorescein TGE RNA, fluorescence polarization; inhibition, % at 5.96 µM; 320,000 compounds, 0.44% hits; AID 2280;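 active means percent inhibition above a per-plate cutoff, the plate mean of test compounds plus 3 SD, cut at about 30% in these data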;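 further: 0% = DMSO wells with GLD-1 and probe and 100% = wells lacking GLD-1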
# EBV gp42 inh: EBV gp42 inhibition. Q1HVG2. Fluorescence polarization binding assay, mP read-out. inhibition, % (tested at 21.74 µM). 220,000 compounds, 0.42% hits. AID 1085; in the data active means inhibition above about 50%
# Target sequence (Q1HVG2 whole entry, looked up): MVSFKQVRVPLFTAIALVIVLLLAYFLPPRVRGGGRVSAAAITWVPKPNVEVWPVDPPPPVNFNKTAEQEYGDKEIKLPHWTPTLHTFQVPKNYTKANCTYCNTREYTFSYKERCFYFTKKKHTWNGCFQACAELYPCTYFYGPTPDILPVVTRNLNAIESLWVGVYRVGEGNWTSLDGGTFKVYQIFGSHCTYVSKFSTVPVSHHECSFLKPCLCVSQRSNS
# BCLXL inh confirm: Bcl-xL (human) inhibition, MCL1 counter-screen confirmation. shares compounds with MCL1 BIM primary. GST-Bcl-xL / FITC-Bim BH3 peptide FP binding. inhibition, % at 10.9 µM. 1,700 compounds, 54% hits;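 active means inhibition above a cutoff equal to the mean inhibition of all tested compounds plus 3 SD, cut at about 30% in these data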;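 further: 0% = DMSO wells and 100% = unlabeled Bim BH3 control peptide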
# MCL1 BIM confirm: confirmation of human MCL1 and BIM-BH3 interaction inhibitors; AID 2168; shares compounds with MCL1 BIM primary; GST-MCL1 / FITC-Bim-BH3 fluorescence polarization; 1,700 compounds, 61% hits; inhibition, % at 10.9 µM;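 active means inhibition above the average of all tested compounds plus 3 SD, cut at about 40% in these data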;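 further: 0% = DMSO wells and 100% = unlabeled Bim-BH3 control peptide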
# GLD-1 TGE cf: confirmation of C. elegans GLD-1 TGE RNA binding inhibitors | shares compounds with GLD-1 RNA inh | GLD-1/FL-TGE RNA fluorescence polarization, biochemical | inhibition, % at 5.96 µM | 550 compounds, 10% hits | AID 2459;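 active means average inhibition across triplicates above the hit cutoff set in the primary screen, cut at about 32% in these data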;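 further: 0% = GLD-1 with RNA probe and DMSO and 100% = wells lacking GLD-1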
# eLon confirm: E. coli Lon inhibition confirmation | shares compounds with E coli Lon inh | purified E. coli Lon, fluorescence polarization | inhibition, % at 7.94 µM | 1,400 compounds, 31% hits | AID 602230; in the data active means inhibition above about 16%;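 further: 0% = enzyme with probe and DMSO and 100% = no enzyme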
# Numbers without * were called inactive; ? = inconclusive; nt = no result shown; + = active, no number; ! = a repeat was not active. In the library only some 1.5% were active in any assay of this set; here they are far more common.
SMILES,MCL1 BIM primary,E coli Lon inh,BCLXL inh,MEX-5 binding,GLD-1 RNA inh,EBV gp42 inh,BCLXL inh confirm,MCL1 BIM confirm,GLD-1 TGE cf,others
CCCCn1c(N)c(N(CCC(C)C)C(=O)COC(=O)Cc2ccc(Cl)cc2)c(=O)[nH]c1=O,nt,6,nt,nt,nt,nt,nt,nt,nt,
CCc1nn2c(=O)cc(COc3ccc(/C=C4\C(=N)N5N=C(CC(C)C)SC5=NC4=O)cc3)nc2s1,7,nt,6,-2,3,9,nt,nt,nt,
CSc1ccc(OC2(C)CCN(Cc3cc4ccccc4o3)C2)cc1 (stereo unspecified),nt,11,nt,nt,nt,nt,nt,nt,nt,
CCN=c1scc(C)n1/N=C/c1ccc(O)c(O)c1O,52*,25*,15,-17,5,-6,33*,57*,nt,eLon confirm=22*
COCCn1c(SCC(=O)NC2CCCC(C)C2C)nc2ccccc2c1=O (stereo unspecified),nt,5,nt,nt,nt,nt,nt,nt,nt,
CN1Cc2c(N)cccc2C(c2ccccc2)C1 (stereo unspecified),92*,55*!,79*,-6,39*,29,26,25,13,eLon confirm=75*
O=C1c2cccc3c(O)ccc(c23)C(=O)N1Cc1ccccc1,+,+,+,?,+,187*,+,+,nt,eLon confirm=+
Cc1ncc(CO)c(/C=N/NC(=O)c2ccc(Br)cc2)c1O,12,nt,11,0,15,-3,nt,nt,nt,
CN(CCOc1ccc(Cl)c(Cl)c1)Cc1ccccc1,7,-7,6,0,6,nt,nt,nt,nt,
CN(C)CCCN1C(=O)c2cccc3c([N+](=O)[O-])ccc(c23)C1=O,77*,131*,76*,nt,48*,49,92*,125*,22,eLon confirm=43*
Nc1cnccc1C(=O)O,125*,131*,107*,-30*,98*,5,144*,174*,nt,eLon confirm=80*
Nc1c(O)ccc2c1C(=O)c1ccccc1C2=O,105*,nt,105*,-39*,72*,146*,111*,127*,53*,
O=C(COc1ccc(Cl)cc1Cl)NN1C(=O)C2C3C=CC(C3)C2C1=O (stereo unspecified),2,4,9,1,4,-13,nt,nt,nt,
Cc1c2ccccc2nc2c(F)c(N(C)C)c(F)c(F)c12,122*,117*,114*,-5,99*,197*,120*,134*,nt,eLon confirm=+
CC(=O)N/N=C/c1cc(C(C)(C)C)cc(/C=N/NC(C)=O)c1O,89*,41*,94*,2,156*,67*,86*,115*,nt,eLon confirm=75*
COc1cc(/C=N/n2c(COc3ccccc3)n[nH]c2=S)cc(Br)c1O,-2,6,2,-10,-4,nt,nt,nt,nt,
O=C(Cc1cnc2ncnn2c1)N1CCc2c([nH]c3ccccc23)C1c1ccccc1F (stereo unspecified),-5,1,5,5,-4,5,nt,nt,nt,
COC(=O)c1cc(N2CCN(C)CC2)nc2ccccc12,144*,96*,138*,?,85*,82*,23,35,nt,eLon confirm=19*
CCCCC1=CC2=C(c3ccco3)C(=O)C(C)(OC(=O)c3ccc(OC)cc3)C(=O)C2=CN1CCCCO (stereo unspecified),89*,37*,79*,0,42*,-2,13,10,nt,eLon confirm=2
COCC1CCCCN1C(=O)c1cccc(OC2CCN(S(C)(=O)=O)CC2)c1 (stereo unspecified),-1,11,4,-4,3,nt,nt,nt,nt,
O=C1NC(=S)/C(=C\c2ccc(-c3ccccc3Cl)o2)S1,62*,48*,58*,-42*,60*,60*,91*,116*,29,eLon confirm=20*
CCOc1cc(/C=N/NC(=O)C(=O)NCc2ccc3c(c2)OCO3)ccc1OCC(=O)N1CCOCC1,1,-4,-2,-1,1,nt,nt,nt,nt,
Cn1c(C(=O)NCCN2CCOCC2)cc2c(=O)n(C)c3ccccc3c21,-2,0,2,-4,8,-26,nt,nt,nt,
CN1CCCc2cc3c(C(F)(F)F)cc(=O)oc3nc21,168*,27*,155*,?,125*,132*,141*,174*,nt,eLon confirm=103*
CCn1c(CSc2nccn2C)nc2cc(C(=O)O)ccc21,65*,32*,57*,-19,45*,72*,33*,44*,40*,eLon confirm=-7
SMILES,MCL1 BIM primary,E coli Lon inh,BCLXL inh,MEX-5 binding,GLD-1 RNA inh,EBV gp42 inh,BCLXL inh confirm,MCL1 BIM confirm,GLD-1 TGE cf,others
CC(C)[C@H](NC(=O)C1CC(=O)N(c2ccc3c(c2)OCO3)C1)C(=O)NC1CCCC1 (stereo partly specified),54*,12,55*,-17,43*,nt,37*,65*,20,
CN1CCc2c(sc(NC(=O)CS(=O)(=O)c3ccccc3)c2C(N)=O)C1,7,2,2,-5,-4,nt,nt,nt,nt,
CC(=O)Nc1ccc(N2C(=O)c3cccc4c(O)ccc(c34)C2=O)cc1,+,+,+,-20,+,nt,+,+,nt,eLon confirm=+
CCCCn1c(SCC(=O)N2CCCCC2)nc2cc(S(N)(=O)=O)ccc21,7,-10,-5,1,2,-33,nt,nt,nt,
c1ccc2c(c1)CCCN2Cc1nnnn1CC1CCCO1 (stereo unspecified),196*,73*,162*,-14,107*,71*,102*,124*,nt,eLon confirm=35*
Cc1nn(C)c(C)c1N1C(=O)c2cccc3c(N)ccc(c23)C1=O,+,+,+,nt,+,169*,+,+,nt,eLon confirm=+
O=C(C(=O)N1CCN(c2ccccc2F)CC1)c1cn(CC(=O)N2CCCC2)c2ccccc12,nt,3,nt,nt,nt,nt,nt,nt,nt,
O=S1(=O)N[C@@H](Cc2ccccc2)COc2cc(N3CCC[C@@H]3CO)ccc21,nt,-2,nt,nt,nt,nt,nt,nt,nt,
O=C(NC1CCCCCC1)C1Cc2ccccc2CN1C(=O)c1ccco1 (stereo unspecified),0,-14,2,-1,2,2,nt,nt,nt,
O=C(Nc1ccc(Oc2ccccc2)cc1)c1ccc(Cn2c(=O)[nH]c3ccsc3c2=O)cc1,-7,-5,-3,4,0,-8,nt,nt,nt,
CCN1C(=O)c2cccc3c(N)ccc(c23)C1=O,+,+,+,?,+,nt,+,+,nt,eLon confirm=+
N#CC1(C#N)C(c2ccccc2)OC23CCCCC2C1(C#N)C(=N)O3 (stereo unspecified),178*,30*,132*,-49*,102*,-5,17,16,nt,eLon confirm=41*

# Source: PubChem BioAssay
